Source: PubChem BioAssay (several laboratories)
TNAP act mid DEA: activates human TNAP at intermediate phosphate acceptor concentration; P05186; purified TNAP, CDP-star luminescence, 100 mM DEA, 30 min; hits give high values; scale: 0 levamisole-inhibited, 1 vehicle-only enzyme; activation factor at 20 µM; 64,000 tested, under 10 active;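 active = activation factor of at least 2 at 20 µM, relative to controls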
DAT uptake mod: changed human dopamine transporter uptake under cocaine IC80; Q01959; LLC-PK1 hDAT cells, [14C]-dopamine uptake with cocaine IC80; actives deviate in either direction; B-score at 10 µM; 110,000 compounds, 1.3% hits;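 active = Z score or B-score, a plate-position-corrected score, falls beyond the plate's 99.7% confidence bounds, in either direction; inactive = both scores lie inside the 99.7% bounds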;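 note: scored against the spread of the other compound wells on the same plate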
Target sequence (Q01959 whole entry, looked up): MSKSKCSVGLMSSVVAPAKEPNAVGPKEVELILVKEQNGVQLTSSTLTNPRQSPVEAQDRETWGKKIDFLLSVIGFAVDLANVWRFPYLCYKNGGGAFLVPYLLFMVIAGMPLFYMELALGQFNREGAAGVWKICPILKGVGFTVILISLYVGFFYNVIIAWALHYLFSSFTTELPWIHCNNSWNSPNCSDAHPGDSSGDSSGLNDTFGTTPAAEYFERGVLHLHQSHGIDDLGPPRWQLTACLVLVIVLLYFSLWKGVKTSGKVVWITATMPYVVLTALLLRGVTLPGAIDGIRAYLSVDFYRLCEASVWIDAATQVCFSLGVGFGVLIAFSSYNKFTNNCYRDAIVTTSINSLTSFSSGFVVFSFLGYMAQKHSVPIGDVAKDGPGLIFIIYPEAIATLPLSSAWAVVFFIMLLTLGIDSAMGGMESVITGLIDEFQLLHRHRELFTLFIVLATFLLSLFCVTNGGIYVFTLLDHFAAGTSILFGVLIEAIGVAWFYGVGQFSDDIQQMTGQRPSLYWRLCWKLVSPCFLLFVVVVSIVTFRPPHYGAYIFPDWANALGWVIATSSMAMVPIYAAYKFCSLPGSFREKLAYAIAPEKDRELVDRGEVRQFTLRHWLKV
PostGolgi yeast: growth inhibition of a yeast mutant, post-Golgi transport screen | post-Golgi transport phenotypic cell assay | inhibition, % at 10 µM | 98,000 compounds, 0.9% hits;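 note: yeast cells grown in 1536-well plates; yeast grown about 18 h at 30C before absorbance read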
Cav32 inh: human Cav3.2 channel inhibition, primary screen; Cav3.2-expressing cells, Fluo-4 calcium fluorescence FDSS; hits give low values; B-score at 10 µM; 100,000 compounds, 4% hits;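 active = single-dose well whose peak fluorescence ratio is a statistical outlier from its plate by either plate-standardised score or position-corrected B-score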
Smad3 inh: inhibitors of human Smad3 transcription factor binding; TR-FRET Smad3/Dy647-FoxH1 peptide binding, europium anti-His; P84022; AID 630; 88,000 compounds, 0.29% hits; inhibition, % at 25 µM;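 active = compounds that reduce the energy-transfer binding signal between the protein and its labelled peptide by more than half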;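 note: 0% = Smad3 plus labelled peptide maximal FRET and 100% = peptide-only background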
PostGolgi ctrl: inhibits growth of the yeast control strain | efflux-deficient yeast background strain, growth absorbance A615, 16 h | inhibition, % at 10 µM | 98,000 compounds, 5% hits | AID 738
* = called active by the depositor; · = no result shown. Hits are enriched below; roughly 8.7% of the tested compounds scored in any of these assays. Cut-off read from the data, not from the text of the source, unless noted: active = inhibition above about 30%; inactive = the rest.

SMILES | TNAP act mid DEA | DAT uptake mod | PostGolgi yeast | Cav32 inh | Smad3 inh | PostGolgi ctrl
O=C1C=C(c2ccccc2)C(=O)N1Nc1ccccc1 | · | -1.33 | 103.5* | 0.153 | 7.0 | 29.7
O=C1CC(SCc2nc3ccccc3[nH]2)C(=O)N1c1ccc(Cl)cc1 (configuration not stated) | · | 0.0811 | -0.5 | -4.95* | -5.7 | 4.6
NC(=O)c1ccc(C(F)(F)F)n(Cc2cccc(Cl)c2)c1=O | · | 0.125 | 5.3 | -2.82 | · | 60.7*
Cc1ccc(SCC(=O)N2c3ccccc3Sc3ccccc32)cc1 | · | -0.549 | -7.0 | -5.79* | · | 17.1
CCCN(CC1CC1)c1nc(N)c2c(N)nc(OC)cc2c1C#N | · | -0.0202 | 8.1 | 2.06 | · | 34.5*
COc1nc2ccc(C)cc2cc1-c1noc(-c2ccccc2)n1 | · | 0.698 | 8.1 | 0.869 | · | 31.5*
CC(C)(C)Cc1nc2ccccc2n1CCc1ccccc1 | · | -1.47 | -0.3 | -4.28* | -2.6 | 24.9
COCCNC(=O)C(c1ccccc1C)N(CCOC)C(=O)Cn1nnc2ccccc21 (configuration not stated) | 0.9 | 1.93 | 12.0 | 0.0813 | 6.5 | 7.7
CCOCCCNC(=O)C(c1ccc(Cl)cc1)N1CCC2(CC1)OCCO2 (configuration not stated) | 1 | -8.53* | -3.9 | 1.66 | 8.6 | 1.1
N#CC(C(=O)OC1CCCCC1)c1nc2ccccc2nc1N1CCOCC1 (configuration not stated) | 0.8 | -0.00233 | -0.3 | -1.15 | -8.3 | 40.4*
Fc1cccc(Cl)c1Cn1nnc(-c2ccc(N3CCOCC3)cc2)n1 | · | -0.673 | -0.6 | -0.112 | -10.3 | 13.0
O=C(OCn1ncc(Cl)c(Cl)c1=O)c1ccc(C(F)(F)F)cc1 | · | -1.46 | 108.9* | 1.58 | · | 67.7*
c1ccc2[nH]c(CSc3nc4ccccc4s3)nc2c1 | · | 0.43 | -6.5 | -6.43* | 6.6 | 11.8
CSc1nc2ccccc2cc1/C=C(\C#N)c1cccc(C)c1 | · | -0.386 | -0.2 | -0.257 | · | 10.2
COc1ccc(-n2c(C)n[nH]c2=O)cc1OC | · | -0.411 | -8.1 | -0.582 | · | 2.6
Cc1nc2nc(-c3cccnc3)nn2c(C)c1Cl | 0.9 | -0.142 | 1.6 | 0.0531 | 1.8 | -0.8
CCOC(=O)C(C(=O)Nc1ccc(C)cc1)C1CCCCC1 (configuration not stated) | · | 0.434 | -3.9 | 0.745 | -0.3 | 40.1*
Cc1ccc(C2C=C(c3ccccc3OC(F)F)Nc3ncnn32)cc1 (configuration not stated) | 0.9 | · | 0.5 | · | 8.2 | 21.7
NC1CCN(c2cccc(Cl)n2)CC1 | · | -0.162 | · | 1.22 | · | ·
N=C1[C@H](O)[C@]2(I)c3ccccc3N3C(=N)[C@H](O)[C@@H]4c5ccccc5N1[C@@H]4[C@@H]32 | · | · | · | · | 57.1* | ·
CC(=O)Nc1ccc(N2CCN(C(=O)c3cccs3)CC2)cc1 | 0.9 | -8.23* | -0.3 | · | 4.4 | -3.9
CCC(C)(C)n1nnnc1CN1CCSCC1 | 0.9 | -0.133 | 17.4 | -0.0103 | -5.6 | 10.2
O=C(Cn1c(=O)n(CC2CCCO2)c(=O)c2ccccc21)c1ccccc1 (configuration not stated) | 0.8 | 0.565 | 25.1 | -0.0308 | 11.3 | -1.3
COc1ccccc1OCc1nnc(SCCN2CCOCC2)o1 | 0.9 | 1.03 | 0.6 | -0.0201 | 2.5 | 1.6
O=C(CNS(=O)(=O)c1ccccc1)N1CCN(c2ccccc2)CC1 | 0.9 | -0.0539 | 0.3 | 1.52 | 8.8 | 33.6*
SMILES | TNAP act mid DEA | DAT uptake mod | PostGolgi yeast | Cav32 inh | Smad3 inh | PostGolgi ctrl
Cc1ccc(Cl)cc1N1CCN(C(=O)CN(C2CCCCC2)S(C)(=O)=O)CC1 | · | 0.361 | · | -4.86* | -7.1 | ·
Cc1cc(C)cc(C(=O)N2CCCCCC2)c1 | · | 1.32 | -11.6 | 0.06 | 4.9 | 4.2
FC(F)Sc1ccc(NC(=S)NCC2CCCCC2)cc1 | · | -1.24 | 36.4* | -5.67* | 8.8 | 38.2*
CCNC(=O)NC(=O)C(C)OC(=O)c1cccnc1SC (configuration not stated) | 0.9 | -0.00331 | · | -0.129 | -0.6 | ·
CCN(CC)Cc1c(-c2ccccc2)[nH]c2ccc(C)cc2c1=O | · | 0.117 | -7.3 | -0.245 | 7.6 | 12.7
O=C(Nc1ccc2c(c1)CCC2)c1cccc(S(=O)(=O)N2CCN(c3ccccc3)CC2)c1 | · | -0.547 | -1.9 | -5.68* | · | -1.2
CC(C)Cc1cc(C(=O)Nc2ccc(F)cc2F)no1 | 0.9 | 0.073 | 6.2 | -0.332 | 11.3 | 6.9
O=C(CSc1nnc(Cc2cccs2)n1Cc1ccco1)Nc1cc(Cl)cc(Cl)c1 | 0.9 | 0.767 | -16.0 | -4.27* | 10.6 | 35.0*
CCOC(=O)CSc1nc2c(sc(=S)n2Cc2ccco2)c(=O)n1-c1ccccc1 | 0.8 | -0.0442 | -1.5 | -3.87* | 3.1 | 5.1
COc1ccc(-c2[nH]ncc2/C=N\NS(=O)(=O)c2ccccc2)cc1OC | · | · | 14.3 | · | · | 8.4
CN(C(=O)c1cccs1)c1ccccc1C(=O)O | 0.9 | 0.635 | 8.4 | 0.831 | 7.1 | 9.1
Oc1ccc(Cn2c(-c3ccc(O)cc3)nc3ccccc32)cc1 | · | · | · | · | 5.9 | ·
CCOC(=O)C1CCCN(C(=O)c2cc3c(-c4cccc(OC)c4)nn(C)c3s2)C1 (configuration not stated) | 0.8 | -0.243 | -3.3 | -4.23* | 5.4 | 8.1
COC(=O)CCC(=O)Nc1ccc(Br)cc1 | 0.9 | -0.506 | 7.0 | 0.407 | · | 10.6
CCOC(=O)c1c(N)sc(C(O)(C(F)(F)F)C(F)(F)F)c1-c1ccc(Cl)cc1 | · | -0.0711 | -1.1 | -0.569 | 14.4 | 71.8*
COc1cccc(C2=CC(c3cccs3)n3nnnc3N2)c1 (configuration not stated) | · | -0.0105 | -6.4 | -2.01 | 10.3 | 10.0
COc1ccc(N2C(C(C)=O)=NN(c3ccccc3)C2c2cccs2)cc1 (configuration not stated) | · | 1.38* | 19.1 | -0.475 | -0.8 | 18.6
CCOC(=O)c1nn(-c2cccc(OC)c2)c(-c2ccccc2)c1C(=O)c1ccccc1 | · | -0.816 | 1.4 | -3.15 | · | 23.4
N#CC1=C(N)N2C(=C(C#N)C13CCN(Cc1ccccc1)CC3)Nc1ccccc12 | 0.9 | 0.0826 | -20.1 | 0.0486 | 0.7 | 30.2*
Cc1ccccc1NS(=O)(=O)c1cc(C(=O)NCCSC2CCCCC2)ccc1C | · | 0.115 | 3.5 | -4.45* | · | 20.2
CCOC(=O)c1c(NC(=O)c2ccccc2)sc2c(O)c(CN(CC)CC)ccc12 | · | 2.41* | 9.3 | -0.143 | · | 22.4
COc1ccc(Cl)cc1NC(=O)CN(C(=O)c1ccco1)C1CCCCC1 | 1 | -0.00366 | -0.9 | · | -3.2 | 40.6*
Cc1cc(C)n(S(=O)(=O)c2ccc(C(C)(C)C)cc2)n1 | 1 | 0.457 | -0.1 | -3.19 | 2.2 | 21.9
Cc1cc2oc(C(=O)N(Cc3ccccc3)C3CCS(=O)(=O)C3)cc(=O)c2cc1Cl (configuration not stated) | · | 0.303 | -1.3 | -0.796 | 13.6 | 5.0
